Compound activity deposited in PubChem BioAssay by several laboratories.
CSC inhib: blocks cancer stem cells. cancer stem cell-like cells viability, luminescence. inhibition, % at 7.5 µM. actives 1.1% (n = 300,000). AID 2717; in the data active = inhibition above about 75%; inconclusive = no clear call, values can overlap the other calls; tested in HMLE shEcad cells
PP5 primary: PP5 (human) phosphatase inhibition. P53041. purified PP5c, OMFP substrate fluorescence. inhibition, % at 6.7 µM. actives 0.18% (n = 320,000). AID 1987;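 active = inhibition above the campaign's mean inhibition across all tested compounds plus 3 SD, cut at about 9.5% in these data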;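 also: 0% = DMSO only and 100% = 100 µM cantharidin control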
Beta apoptosis: blocks beta cell apoptosis. AID 435005. protection from apoptosis, % (no concentration beside the values). INS-1E cytokine-induced death, ATP luminescence, 48 h; percent of positive-control rescue, neutral wells zero. actives 0.8% (n = 300,000);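 active = Every replicate reaches about 75%, or at least half do and their mean reaches it too, limit read from the data; inconclusive = At least half of replicates reach the limit but their mean does not; inactive = Under half of replicates reach the limit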;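 also: 0% = cytokine-treated negative control wells and 100% = positive control rescue; higher means more ATP so stronger rescue from cytokine killing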
Mdm2 MdmX PPI: inhibitors of human Mdm2/MdmX interaction; SaOS-2 split-luciferase Mdm2/MdmX complementation, luminescence; actives 3% (n = 330,000); AID 485346; inhibition, % at 8 µM;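 active = inhibition of at least 50% at 8 µM in the primary screen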
Target sequence (O15151 whole entry, looked up): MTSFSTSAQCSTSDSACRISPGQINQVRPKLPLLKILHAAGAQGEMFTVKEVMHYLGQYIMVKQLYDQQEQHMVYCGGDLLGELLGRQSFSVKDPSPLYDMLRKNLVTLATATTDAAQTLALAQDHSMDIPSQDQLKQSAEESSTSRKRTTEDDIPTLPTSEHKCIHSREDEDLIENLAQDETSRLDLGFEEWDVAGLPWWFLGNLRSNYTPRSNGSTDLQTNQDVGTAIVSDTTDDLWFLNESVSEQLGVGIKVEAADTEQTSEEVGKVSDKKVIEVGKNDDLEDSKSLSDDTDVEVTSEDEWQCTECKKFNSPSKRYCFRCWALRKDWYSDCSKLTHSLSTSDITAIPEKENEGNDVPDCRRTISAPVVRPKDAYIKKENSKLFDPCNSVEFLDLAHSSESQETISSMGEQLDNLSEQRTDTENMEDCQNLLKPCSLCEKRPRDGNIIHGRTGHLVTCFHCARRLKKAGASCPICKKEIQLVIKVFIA
Target sequence (Q00987 whole entry, looked up): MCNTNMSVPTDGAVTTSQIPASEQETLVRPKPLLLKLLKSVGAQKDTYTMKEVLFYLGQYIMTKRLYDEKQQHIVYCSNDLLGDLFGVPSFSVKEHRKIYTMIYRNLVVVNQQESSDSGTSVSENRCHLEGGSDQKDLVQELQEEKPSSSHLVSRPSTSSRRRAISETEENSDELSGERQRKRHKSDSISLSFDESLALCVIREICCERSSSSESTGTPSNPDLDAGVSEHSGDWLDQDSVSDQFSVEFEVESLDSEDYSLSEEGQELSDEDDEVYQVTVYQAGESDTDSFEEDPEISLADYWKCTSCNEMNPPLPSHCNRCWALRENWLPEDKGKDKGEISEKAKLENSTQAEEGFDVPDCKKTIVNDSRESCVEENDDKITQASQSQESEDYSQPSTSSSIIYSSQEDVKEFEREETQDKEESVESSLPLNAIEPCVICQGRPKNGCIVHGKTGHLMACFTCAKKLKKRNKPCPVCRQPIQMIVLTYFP
PP1 inh: PP1-alpha (human) inhibition in PP5 counter-screen | P62136 | purified PP1alpha, OMFP fluorescence | inhibition, % at 6.7 µM | actives 0.9% (n = 320,000);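 active = inhibition above the mean inhibition of all tested compounds plus 3 SD, computed separately for each screening campaign, cut at about 15% in these data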
Calb FLC: C. albicans growth modulation with fluconazole. growth inhibition, % (no concentration beside the values). C. albicans CaCi-2 (fluconazole-resistant clinical isolate) + fluconazole, Alamar Blue growth, 48 h. actives 0.57% (n = 300,000);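 active = growth inhibition above about 58% in most replicates, limit read from the data, passing the limit was not always enough; inconclusive = exactly half the replicates above a set limit; inactive = most replicates below a set limit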;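 also: all wells also contain fluconazole at 8 µg/ml as a sub-toxic cotreatment; 0% = median of DMSO wells and 100% = median of geldanamycin control wells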
Mdm2-MdmX conf: confirmation of human Mdm2/MdmX interaction inhibitors | shares compounds with Mdm2 MdmX PPI | actives 55% (n = 10,000) | inhibition, % at 8 µM | Mdm2-MdmX binding, luminescent assay; in the data active = inhibition above about 40%
FLuc counter: full-length luciferase inhibition in Mdm2/MdmX counter-screen; shares compounds with Mdm2 MdmX PPI; SaOS-2 full-length luciferase counterscreen, luminescence; inhibition, % at 8 µM; actives 77% (n = 6,200);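 active = mean inhibition at 8 µM reaching about 37%, which flags the compound as non-specific, limit read from the data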;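 also: p53-null SaOS-2 cells with luciferase driven by a doxycycline-inducible promoter; compound on cells about two nights before reading with doxycycline added after day one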
Active calls of the source: *; ? = inconclusive; · = not tested or not shown. The list is not random: actives were taken first. Their share in the collection is about 4.9%.

SMILES | CSC inhib | PP5 primary | Beta apoptosis | Mdm2 MdmX PPI | PP1 inh | Calb FLC | Mdm2-MdmX conf | FLuc counter
O=C(Nc1ccc(Br)cc1)c1cccc(-n2cnnn2)c1 | -8 | 4 | 3 | 24 | -2 | 3 | · | ·
O=C(NCCC1=CCCCC1)c1c(O)nc2sccn2c1=O | 10 | 0 | -3 | 80* | 8 | 4 | 57* | 68*
O=C(NC1CCCCC1)C(c1cccnc1)N(C(=O)CCl)c1cccc(Cl)c1 (stereo not drawn) | 31 | 0 | 0 | 100* | 1 | -2 | 100* | 53*
CC(=O)n1c(=O)oc2ccccc21 | -1 | -1 | -6 | -16 | -3 | 13 | · | ·
CCCNC(=O)c1ccc2c(=O)c(O)c(-c3ccc(F)cc3)[nH]c2c1 | 4 | 0 | 14 | 69* | -3 | 89* | 19 | ·
Cc1ccc(CNCC(O)(c2ccccc2)c2ccc(Cl)cc2)cc1 (stereo not drawn) | · | · | · | · | · | 4 | · | ·
COc1ccc(N/N=C(/N=Nc2nc(C)cc(=O)[nH]2)c2ccccc2)cc1 | 4 | 6 | 91* | 54* | 2 | -12 | 77* | 31
O=C(CCCCn1c(=O)c2ccccc2n(Cc2ccc(F)cc2Cl)c1=O)NCc1ccco1 | 13 | 0 | -4 | 54* | 0 | 0 | 25 | ·
CCOc1ccccc1C1CC(=O)Nc2cc(OC)c(OC)c(OC)c21 (stereo not drawn) | 8 | 4 | 2 | 44 | 2 | -13 | · | ·
Cc1ccc(C(=O)C[n+]2ccc(Cc3ccccc3)cc2)cc1 | 1 | 1 | 61 | 52* | 8 | 7 | 44* | 63*
COc1cc(Cl)ccc1NC(=S)N(CCCN1CCOCC1)Cc1cn(C)c2ccccc12 | 8 | 2 | -12 | 55* | 3 | 25 | 22 | ·
COc1cc(C(=O)NCC(=O)NCCN2C(=O)S/C(=C\c3ccccc3Cl)C2=O)cc(OC)c1OC | -11 | -2 | 7 | -18 | 0 | 0 | · | ·
C/C(=N\NC(N)=S)C1=CCC2C3CC[C@H]4CC(O)CC[C@]4(C)C3CC[C@]12C (stereo partly drawn) | · | 0 | · | 75* | 3 | -7 | 15 | ·
C=CCNC(=O)c1c(O)c2cccc3c2n(c1=O)CCC3 | 5 | 2 | · | 66* | -2 | -2 | 56* | 53*
CC1(C)CC(=O)c2c(O)cc(OCC(=O)Nc3ccc(S(N)(=O)=O)cc3)cc2O1 | -7 | 4 | -6 | 4 | -9 | -2 | · | ·
Cc1ccc(NS(=O)(=O)c2ccc(Cl)s2)nc1 | -2 | 0 | 2 | 6 | -7 | 6 | · | ·
COc1ccc(/C=C/C(=O)NCC(=O)N/N=C/c2cccs2)cc1 | -14 | 0 | 0 | 12 | 0 | -16 | · | ·
COC(=O)COc1ccc(S(=O)(=O)Nc2ccc3c(c2)OCO3)cc1 | 0 | 2 | -2 | 14 | 0 | 28 | · | ·
COc1cc(OC)cc(-c2c(-c3ccc(F)cc3)c3cc(-c4cnc(OC)nc4)ccc3n2C)c1 | 4 | 2 | 1 | 57* | -4 | · | 54* | 42*
CCN(CCCCCN(C)C)Cc1cc2ccccc2o1 | · | 0 | · | -25 | -3 | -7 | · | ·
Cc1cc2nc(CCN3CCOCC3)n(S(=O)(=O)c3ccc(C(C)(C)C)cc3)c2cc1C | 55 | 3 | -5 | 52* | 1 | -14 | 25 | ·
COc1cc(C(=O)NC(=S)N(CCc2ccccc2)CCc2ccccc2)cc(OC)c1OC | 49 | 1 | · | 52* | -2 | 93* | 53* | 50*
C/C(=N\NC(=O)c1c([N+](=O)[O-])c(C)nn1C)c1ccc(NC(=O)C2CCCC2)cc1 | -6 | 0 | 7 | 48 | -4 | -3 | · | ·
COc1ccc2nc(SCC(=O)C(C)(C)C)[nH]c2c1 | -2 | 2 | 0 | -51 | -5 | -1 | · | ·
N/C(=N\OC(=O)c1ccc(Cl)cc1Cl)c1ccccn1 | 18 | 0 | 110* | 52* | -5 | 26 | 38 | 53*
SMILES | CSC inhib | PP5 primary | Beta apoptosis | Mdm2 MdmX PPI | PP1 inh | Calb FLC | Mdm2-MdmX conf | FLuc counter
CC[C@]1(C(=O)OC)[C@H]2C(=O)N(Cc3ccccc3)C(=O)[C@H]2[C@H]2CN=C(SCc3ccc(C)cc3)N21 | · | · | · | 93* | · | · | 88* | 49*
CCOc1ccc2oc(C(=O)N3CC(C)OC(C)C3)c(C)c2c1 (stereo not drawn) | -3 | 3 | 1 | 10 | -3 | 6 | · | ·
Cc1cc(C(F)(F)F)nc(CCNC(=O)C2CCC(=O)N(Cc3cccc(F)c3)C2)n1 (stereo not drawn) | -16 | 2 | -3 | 19 | 3 | 6 | · | ·
Cc1cccc(NS(=O)(=O)c2ccc(NC(=O)CN(c3cc([N+](=O)[O-])ccc3C)S(C)(=O)=O)cc2)c1 | 96* | 6 | 111* | 55* | 4 | 8 | 49* | 52*
CCCCC1(Cc2ccc([N+](=O)[O-])cc2)C(=O)N(c2ccccc2)N(c2ccccc2)C1=O | 6 | 7 | 101* | 97* | 3 | 7 | 97* | 47*
Cc1ccc(-n2nc3c(N4CCC(C(=O)NCc5ccccc5C)CC4)nnc(C)c3c2C)cc1 | 46 | 4 | 32 | 96* | 16* | -16 | 32 | ·
Cc1ccc(NC(=O)c2cc(CC(C)C)nc3ccccc23)cc1 | -5 | 0 | -3 | 82* | -1 | 2 | 84* | 55*
Cc1cc(C)n(-c2cccc(C(=O)O)c2)n1 | -11 | 0 | -4 | 3 | -8 | -2 | · | ·
CCN1CCN(CCNC(=O)c2ccc(/C=C3\Sc4ccccc4N(Cc4ccccc4F)C3=O)cc2)CC1 | 20 | 2 | 4 | 92* | 3 | 44 | 52* | 46*
CC1CC(C)CN(S(=O)(=O)c2ccc(F)c(C(=O)Nc3ccc(Cl)cc3F)c2)C1 (stereo not drawn) | · | -1 | · | 52* | -5 | -6 | 12 | ·
Cc1ccc(/C=N/N2CCN(Cc3ccc(C)cc3)CC2)cc1 | 1 | 1 | -5 | 11 | -6 | 22 | · | ·
COc1cc(Cl)c(C)cc1NC(C)C(=O)Nc1cc(C(F)(F)F)ccc1N1CCOCC1 (stereo not drawn) | 42 | -1 | 0 | 34 | -2 | 3 | · | ·
Cc1cccc(/C(N)=N/OC(=O)N2CCOCC2)c1 | 9 | 3 | 6 | 86* | -2 | 3 | 49* | 105*
N/C(=N\OC(=O)c1ccc2ccccc2c1)c1cccc([N+](=O)[O-])c1 | -10 | 1 | -7 | 83* | 1 | 0 | 4 | ·
Cc1cc(C)c(CN2CCC(N3CCC(C(=O)NCC4CCCO4)CC3)CC2)cc1C (stereo not drawn) | 9 | -4 | -7 | 18 | -2 | 2 | · | ·
Cc1ccc(Sc2nnc(Cc3ccccc3)c3ccccc23)cc1 | 31 | 1 | -6 | 53* | 2 | -7 | 24 | ·
